Measurements published in PubChem BioAssay AID1159580 (chemical genetic matrix, 2015).
Screen size: about 5,500 compounds; about 2,000 (36%) were called active. Inconclusive results (about 18%) are left out. No stated cut-off is given here; in the data, active means normalized growth mostly below about 0.91 (no sharp cut-off); inconclusive means no clear call, values can overlap the other calls; inactive means mostly above about 0.92. The list shows a part of the results.

Test: chemical genetic growth profiling, strain panel (AID 1159580);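 further: tested at 20 µM; growth read once vehicle control cultures reached saturation at 30 °C; 1 = growth at the plate median or of vehicle wells; lower values mean less growth of the strain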
Conditions: S. cerevisiae deletion strains, growth OD

Measured: normalized growth

CO[C@H]1[C@H](O)[C@H](O[C@H]2CC[C@]3(C)C4CC[C@]5(C)C(C6=CC(=O)OC6)CC[C@]5(O)C4CC[C@@H]3C2)O[C@@H](C)[C@@H]1O (some centres undefined)
inactive: locus YAL013W, strain DEP1, active compounds read low 1.01 | locus YAL021C, strain ccr4, active compounds read low 1 | locus YAL026C, strain drs2, active compounds read low 1.01 | locus YAL030W, strain snc1, active compounds read low 1 | locus YBL061C, strain skt5, active compounds read low 0.993 | locus YBR009C, strain hhf1, active compounds read low 1.01 | locus YBR021W, strain FUR4, active compounds read low 1.02 | locus YBR023C, strain chs3, active compounds read low 0.999 | locus YBR171W, strain sec66, active compounds read low 0.984 | locus YBR229C, strain ROT2, active compounds read low 1.01 | locus YBR231C, strain swc5, active compounds read low 1.03 | locus YBR279W, strain paf1, active compounds read low 1.01 | locus YCL011C, strain gbp2, active compounds read low 0.992 | locus YCL016C, strain dcc1, active compounds read low 1 | locus YCL029C, strain bik1, active compounds read low 1.01 | locus YCL061C, strain MRC1, active compounds read low 0.996 | locus YCL069W, strain vba3, active compounds read low 1 | locus YCR088W, strain abp1, active compounds read low 1 | locus YDL005C, strain med2, active compounds read low 0.994 | locus YDL035C, strain GPR1, active compounds read low 1.02 | locus YDL040C, strain nat1, active compounds read low 1.02 | locus YDL074C, strain BRE1, active compounds read low 1.02 | locus YDL101C, strain DUN1, active compounds read low 1.02 | locus YDL134C, strain PPH21, active compounds read low 1 | locus YDL185W, strain tfp1, active compounds read low 1 | locus YDL192W, strain arf1, active compounds read low 1.01 | locus YDR001C, strain nth1, active compounds read low 0.994 | locus YDR069C, strain doa4, active compounds read low 0.997 | locus YDR101C, strain arx1, active compounds read low 0.993 | locus YDR137W, strain rgp1, active compounds read low 1 | locus YDR150W, strain NUM1, active compounds read low 1.01 | locus YDR159W, strain sac3, active compounds read low 0.997 | locus YDR162C, strain NBP2, active compounds read low 1.02 | locus YDR195W, strain ref2 0.989 | locus YDR297W, strain sur2, active compounds read low 1.01 | locus YDR318W, strain mcm21, active compounds read low 1.01 | locus YDR334W, strain swr1, active compounds read low 1.03 | locus YDR335W, strain msn5, active compounds read low 1.01 | locus YDR388W, active compounds read low 1.01 | locus YDR392W, strain spt3, active compounds read low 0.991 | locus YDR502C, strain sam2, active compounds read low 1 | locus YEL003W, strain gim4, active compounds read low 1.02 | locus YEL037C, strain rad23, active compounds read low 1.01 | locus YEL061C, strain CIN8 (second series), active compounds read low 0.987 | locus YEL061C, strain CIN8, active compounds read low 1.01 | locus YER015W, strain faa2, active compounds read low 1 | locus YER016W, strain bim1, active compounds read low 1 | locus YER110C, active compounds read low 1.02 | locus YER111C, strain swi4, active compounds read low 1.01 | locus YER155C, strain BEM2 (second series), active compounds read low 1.03 | locus YER155C, strain BEM2, active compounds read low 1.02 | locus YER167W, strain BCK2, active compounds read low 1.02 | locus YFR010W, strain ubp6, active compounds read low 1.01 | locus YGL078C, strain dbp3, active compounds read low 1 | locus YGL086W, strain mad1, active compounds read low 1.01 | locus YGL167C, strain pmr1, active compounds read low 1 | locus YGL173C, strain kem1, active compounds read low 0.996 | locus YGL227W, strain vid30, active compounds read low 0.997 | locus YGL240W, strain doc1, active compounds read low 1.02 | locus YGL248W, strain PDE1, active compounds read low 1.01 | locus YGL253W, strain hxk2, active compounds read low 0.996 | locus YGR078C, strain PAC10, active compounds read low 1.01 | locus YGR135W, strain pre9, active compounds read low 1.02 | locus YGR229C, strain SMI1, active compounds read low 1.03 | locus YGR252W, strain gcn5, active compounds read low 0.964 | locus YHR013C, strain ard1, active compounds read low 0.98 | locus YHR027C, strain rpn1, active compounds read low 0.979 | locus YHR030C, strain SLT2, active compounds read low 1.01 | locus YHR079C, strain IRE1 (second series), active compounds read low 1.01 | locus YHR094C, strain hxt1, active compounds read low 1.01 | locus YHR129C, strain ARP1, active compounds read low 1.01 | locus YHR142W, strain chs7, active compounds read low 1.02 | locus YHR200W, strain rpn10, active compounds read low 1.01 | locus YIL066C, strain RNR3, active compounds read low 1.01 | locus YIL073C, strain SPO22, active compounds read low 1.02 | locus YIL125W, strain kgd1, active compounds read low 0.997 | locus YIR030C, strain dcg1, active compounds read low 0.998 | locus YJL092W, strain hpr5, active compounds read low 1 | locus YJL095W, strain BCK1 (second series), active compounds read low 0.981 | locus YJL095W, strain BCK1, active compounds read low 1.04 | locus YJL115W, strain asf1, active compounds read low 0.999 | locus YJL129C, strain trk1, active compounds read low 0.974 | locus YJL134W, strain LCB3, active compounds read low 1.01 | locus YJL154C, strain vps35, active compounds read low 1.01 | locus YJL164C, strain tpk1, active compounds read low 0.998 | locus YJL166W, strain qcr8, active compounds read low 1 | locus YJL168C, strain set2, active compounds read low 1.01 | locus YJL187C, strain SWE1 (second series), active compounds read low 1.02 | locus YJL187C, strain SWE1, active compounds read low 0.998
